# High-throughput results as filed in PubChem BioAssay.
# Rows were chosen to be rich in hits. Some 17% of all compounds tested hit in one or more screens of this group.
# TDP1 cell noCPT: qHTS for Inhibitors of human tyrosyl-DNA phosphodiesterase 1 (TDP1): qHTS in cells in absence of CPT | Potency, µM (titrated, usually from 46.2 µM), most hits filed as inhibitors | DT40 Tdp1-/- hTDP1 cells, no CPT, ATP luminescence, 48 h | actives 15% (n = 420,000); further: nearly all actives have a fitted effect of over 55% in size
#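 Compound effects on proliferation are scored in DT40 Tdp1-/-;hTDP1 cells in the absence of CPT. ATP levels (CellTiter-Glo luminescence) are recorded after a ≥48 hr, 37 °C incubation.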
# HepG2 tox: qHTS for Inhibitors of TGF-b: Cytotox Counterscreen; HepG2 CAGA-GFP viability, ATP luminescence, 18 h; AID 588856, 2011; Potency, µM (highest dose often 46.1 µM), hits mostly cytotoxic; actives 0.76% (n = 410,000)
#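 HepG2 CAGA-GFP cells (1000/well, DMEM with 1% FBS) received compound, then TGF-beta at 500 pg/mL final, and were incubated 18 hours at 37 degrees C. Viability was read by CellTiter-Glo luminescence. Media-only wells were set as complete cell-killing and DMSO as no toxicity.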
# TDP1 cell CPT: qHTS for Inhibitors of human tyrosyl-DNA phosphodiesterase 1 (TDP1): qHTS in cells in presence of CPT; actives 12% (n = 420,000); chicken DT40 Tdp1-/-;hTDP1 cells + 20 nM CPT, ATP luminescence, 48 h; AID 686979, 2013; Potency, µM (series often up to 46.2 µM), usual class: inhibitors; further: nearly all actives have a fitted effect of over 55% in size
#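 Chicken DT40 Tdp1-/- cells complemented with human TDP1, 400 cells/well, exposed to compounds plus 20 nM camptothecin for at least 48 h at 37 C; viability read as ATP content by CellTiter-Glo luminescence.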
# TGFb inhibitor: qHTS for Inhibitors of TGF-b; HepG2 CAGA-GFP TGF-b/SMAD3 reporter, GFP fluorescence, 18 h; TGF-beta stimulated, 500 pg/mL final; Potency, µM (highest dose often 46.1 µM), actives largely listed as inhibitors; actives 1.2% (n = 410,000); AID 588855, 2011; further: nearly all actives have a fitted effect of over 65% in size
#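 HEPG2 CAGA-GFP cells (1000/well, DMEM with 1% FBS) were pre-incubated 2 h at 37 degrees C, given compound by pin tool, then stimulated with TGF-beta at 500 pg/mL final for 18 h before per-cell GFP fluorescence imaging.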
# S2 tox: Viability Counterscreen for Primary qHTS for Inhibitors of ATXN expression | S2 cells (HEK-293 line with an ATXN2-luciferase reporter) viability, CellTiter-Fluor protease fluorescence, 24 h | Potency, µM (top dose mostly 56.7 µM), hits mostly cytotoxic | actives 0.49% (n = 400,000); further: nearly all actives have a fitted effect of over 40% in size
# ATXN2 expr inh: Primary qHTS for Inhibitors of ATXN expression; Potency, µM (top dose mostly 57 µM), hits mostly inhibitors; HEK-293 ATXN2-luciferase reporter, luminescence, 24 h; AID 1745845, 2022; actives 0.72% (n = 360,000); further: nearly all actives have a fitted effect of over 55% in size
#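 qHTS (up to 57 uM final) was run with 24 h compound exposure of reporter cells at 37 °C. Each well was multiplexed: SteadyGlo luminescence measured ATXN2-luciferase expression after a fluorogenic Gly-Phe-AFC viability readout (25 uM final).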
# Numbers stand for hits; i = inactive; ? = inconclusive; nt = no result shown; [ ] = dose if it differs, or a comment. The call rests on the fitted dose curve; in most records, active means well fitted curve in the direction sought with a large enough effect; inconclusive means small, poorly fitted or top-dose-only effect, or another doubt; inactive means no such curve, though single readings can be large; an effect the other way counts as inactive or inconclusive.
SMILES,TDP1 cell noCPT,HepG2 tox,TDP1 cell CPT,TGFb inhibitor,S2 tox,ATXN2 expr inh
O=C(NCc1ccccc1)C1=C[C@@H](c2ccc3c(c2)OCO3)C[C@@H](OCc2ccc(CO)cc2)O1,?,i,?,i,i,i
O=C(NC(=S)NNC(=O)c1cnccn1)c1ccc(Cl)cc1,?,i,8.2µM,i,?,?
CC(CCc1ccccc1)NC(=O)Cn1ncc2c3ccccc3n(Cc3ccccc3F)c2c1=O (centres undefined),8.2µM,i,8.2µM,i,i,i
N#Cc1cccc(C2CC(OCCF)=CC(=O)O2)c1 (centres undefined),i,nt,i,nt,nt,nt
COc1ccc(NC(=O)C2Cc3c(-c4ccccc4Oc4ccccc4)ccnc3O2)cc1OC (centres undefined),16µM,i,9.2µM,?,?,?
N#CC(C#N)=Cc1cc2ccccc2nc1N1CCOCC1,10µM,i,13µM,?,i,i
CSc1nccc(N2CCN(c3ccc(F)cc3)CC2)n1,?,i,13µM,?,i,i
CCCNC(=O)N1CCC(C(=O)c2cccc(F)c2)CC1,i,i,i,i,i,i
COc1ccccc1C1CC(c2ccco2)=NN1S(C)(=O)=O (centres undefined),?,i,21µM,i,i,i
CCCC1NC(=O)c2cc3ccccc3cc2-n2c1nc1ccc(F)cc1c2=O (centres undefined),20.6µM,i,?,i,?,?
CCOCCCn1c(=N)c(C(=O)NCc2ccco2)cc2c(=O)n3ccccc3nc21,i,i,i,?,nt,i
Cc1ccccc1NS(=O)(=O)c1nnc(NC(=O)c2ccco2)s1,?,i,?,i,nt,nt
CCc1ccc(N2CC(C(=O)Nc3ccccc3N3CCCC3)CC2=O)cc1 (centres undefined),12µM,i,12µM,i,?,nt
COc1cc(-c2nnc(SCC(=O)c3cc(C)n(CC4CCCO4)c3C)o2)cc(OC)c1OC (centres undefined),?,i,20.6µM,i,i,i
COc1cccc(/C=C2\SC(=S)N(CCC(=O)N3CCCCC3)C2=O)c1,4.11µM,i,6.51µM,i,i,i
CCc1ccc(N2CC(C(=O)OCc3nc4ccsc4c(=O)[nH]3)CC2=O)cc1 (centres undefined),i,i,i,i,i,i
CN1Cc2cc(C(=O)c3ccccc3O)cnc2NC1=O,?,i,?,i,?,i
Cc1ccc2nc(N3C(=O)CNC3=S)sc2c1,?,i,15µM,11µM,i,?
CC(C)CC1C(=O)N(Cc2cn(Cc3ccco3)nn2)CCS(=O)(=O)N1Cc1ccc(-c2ccccc2)cc1 (centres undefined),?,i,15µM,?,?,?
COc1cccc(-c2n[nH]c3c2C(c2ccccn2)N(C)C3=O)c1 (centres undefined),i,i,i,i,nt,nt
C[C@@]12CCC=C[C@H]1[C@H](c1ccc3ccccc3c1Br)N(Cc1ccccc1)C2=O,18.4µM,i,?,?,35.5µM,?
Cc1ccc(NC(=O)Cn2c(=O)c3ccccc3n3nncc23)cc1,?,i,i,i,i,i
CC1(C)CN(Cc2ccccc2)C(=O)[C@H]1CC(=O)Nc1ccccc1,?,i,i,i,i,i
O=C(O)CCC(=O)Nc1ccc(Sc2ccc([N+](=O)[O-])cc2)cc1,?,i,i,i,i,i
O=C(NNC(=S)Nc1ccccc1)c1cc(Br)ccc1Cl,?,i,i,14µM,i,i
SMILES,TDP1 cell noCPT,HepG2 tox,TDP1 cell CPT,TGFb inhibitor,S2 tox,ATXN2 expr inh
O=c1[nH]c(/C=C/c2ccc(Br)cc2)nc2ccccc12,i,i,i,i,i,i
C=CCNC(=O)c1onc(CSc2ccc(Cl)cc2)c1C(=O)NCC=C,16µM,i,?,?,i,i
Cc1ccccc1NC(=S)N1CCN(c2ccccc2Cl)CC1,12µM,i,15µM,i,i,i
Nc1ncnc2c1nc(Cl)n2[C@@H]1O[C@H](CO)[C@@H](O)[C@@H]1O,5µM,i,1µM,?,nt,?
COC(=O)c1sccc1-n1cccc1C(=O)C(=O)N1CC(C)OC(C)C1 (centres undefined),i,i,i,i,i,i
O=[N+]([O-])c1ccc(S(=O)(=O)NCc2nc3cccnc3n2Cc2ccccc2Cl)cc1,14.6µM,i,14.6µM,?,nt,nt
Cc1oc(-c2ccccc2NC(=O)C2CCC2)nc1CNC(=O)c1ccc2ccccc2c1,i,nt,i[9.04 µM],nt,i,nt
COc1cc(-c2csc(N3CCOCC3)n2)cc(OC)c1OC,?,i,i,i,i,i
Cn1c(=O)[nH]c(=O)c2c1nc(N1CCCCCC1)n2CCSc1nc2ccccc2o1,i,i,i,i,i,i
O=C(CCN1CCN(c2ccccc2F)CC1)Nc1ccc2c(c1)OCO2,?,i,?,i,i,i
COc1cc2ccccc2cc1C(=O)OCC(=O)NC1CCS(=O)(=O)C1 (centres undefined),i,i,i,i,i,i
COC(=O)NNC(=O)C(c1ccccc1)c1ccccc1,i,i,i,i,i,i
COc1ccc(N(C)C(=O)CCC(=O)Nc2ccc3nc(N4CCOCC4)cc(C)c3c2)c(OC)c1,16µM,i,?,i,i,i
COc1ccc(C(=O)N2CCN(c3ccccc3)CC2)cc1S(=O)(=O)N1CCCC1,i,i,i,i,i,i
Cc1ccc(N(CC(=O)NC2CCCC2)C(=O)CCC(=O)Nc2nccs2)cc1C,i,i,i,i,i,i
CCOC(=O)c1c(C)[nH]c(C(=O)OCC(=O)NCc2ccco2)c1C,23µM,i,18µM,i,i,nt
